In PubChem BioAssay AID1159580 (chemical genetic matrix, 2015):
About 2,000 (36%) of roughly 5,500 compounds were called active. Roughly 18% stayed inconclusive and do not appear here. Cut-off read from the data, not from the text of the source: active = normalized growth mostly below about 0.91 (no sharp cut-off); inconclusive = no clear call, values can overlap the other calls; inactive = mostly above about 0.92. The list shows a part of the results.

Experiment: chemical genetic growth profiling, strain panel (AID 1159580);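 note: tested at 20 µM; growth read once vehicle control cultures reached saturation at 30 °C; 1 = growth at the plate median or of vehicle wells; lower values mean less growth of the strain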
Settings: growth OD

Measured: normalized growth

COc1ccc(-c2cc(=O)c3c(O)cc(O[C@@H]4O[C@H](CO[C@H]5O[C@H](C)[C@@H](O)[C@H](O)[C@@H]5O)[C@@H](O)[C@H](O)[C@H]4O)cc3o2)cc1O
inactive: S. cerevisiae deletion strains, locus YKL009W, strain mrt4, active compounds read low 0.981 | S. cerevisiae deletion strains, locus YKL068W, active compounds read low 0.973 | S. cerevisiae deletion strains, locus YKL085W, strain MDH1 (second series), active compounds read low 0.991 | S. cerevisiae deletion strains, locus YKL085W, strain MDH1, active compounds read low 0.991 | S. cerevisiae deletion strains, locus YKL160W, strain elf1, active compounds read low 1 | S. cerevisiae deletion strains, locus YKL190W, strain CNB1, active compounds read low 0.994 | S. cerevisiae deletion strains, locus YKR001C, strain vps1, active compounds read low 1.02 | S. cerevisiae deletion strains, locus YKR026C, strain gcn3, active compounds read low 1.01 | S. cerevisiae deletion strains, locus YKR091W, strain srl3, active compounds read low 1.02 | S. cerevisiae deletion strains, locus YLL001W, strain dnm1, active compounds read low 1 | S. cerevisiae deletion strains, locus YLL026W, active compounds read low 1.01 | S. cerevisiae deletion strains, locus YLL041C, strain sdh2, active compounds read low 1.01 | S. cerevisiae deletion strains, locus YLR027C, strain aat2, active compounds read low 1.01 | S. cerevisiae deletion strains, locus YLR039C, strain RIC1, active compounds read low 0.954 | S. cerevisiae deletion strains, locus YLR058C, strain SHM2, active compounds read low 0.986 | S. cerevisiae deletion strains, locus YLR102C, strain apc9, active compounds read low 0.996 | S. cerevisiae deletion strains, locus YLR113W, strain HOG1, active compounds read low 1.03 | S. cerevisiae deletion strains, locus YLR221C, strain rsa3, active compounds read low 1.01 | S. cerevisiae deletion strains, locus YLR258W, strain gsy2, active compounds read low 1.03 | S. cerevisiae deletion strains, locus YLR262C, strain YPT6 (second series), active compounds read low 1.03 | S. cerevisiae deletion strains, locus YLR262C, strain YPT6, active compounds read low 0.949 | S. cerevisiae deletion strains, locus YLR268W, strain sec22, active compounds read low 1 | S. cerevisiae deletion strains, locus YLR320W, strain mms22, active compounds read low 1.03 | S. cerevisiae deletion strains, locus YLR330W, strain CHS5, active compounds read low 0.981 | S. cerevisiae deletion strains, locus YLR342W, strain FKS1 (second series), active compounds read low 1.01 | S. cerevisiae deletion strains, locus YLR342W, strain FKS1, active compounds read low 1.03 | S. cerevisiae deletion strains, locus YLR357W, strain rsc2, active compounds read low 1.03 | S. cerevisiae deletion strains, locus YLR370C, strain arc18, active compounds read low 1.01 | S. cerevisiae deletion strains, locus YLR371W, strain rom2, active compounds read low 0.999 | S. cerevisiae deletion strains, locus YLR384C, strain iki3, active compounds read low 1.03 | S. cerevisiae deletion strains, locus YLR418C, strain cdc73, active compounds read low 0.979 | S. cerevisiae deletion strains, locus YML016C, strain PPZ1, active compounds read low 0.994 | S. cerevisiae deletion strains, locus YML032C, strain rad52, active compounds read low 1.02 | S. cerevisiae deletion strains, locus YML120C, strain ndi1, active compounds read low 1.01 | S. cerevisiae deletion strains, locus YML124C, strain tub3, active compounds read low 1 | S. cerevisiae deletion strains, locus YMR058W, strain fet3, active compounds read low 1.01 | S. cerevisiae deletion strains, locus YMR078C, strain ctf18, active compounds read low 0.993 | S. cerevisiae deletion strains, locus YMR125W, strain sto1, active compounds read low 1.03 | S. cerevisiae deletion strains, locus YMR129W, active compounds read low 1 | S. cerevisiae deletion strains, locus YMR205C, strain PFK2, active compounds read low 1.03 | S. cerevisiae deletion strains, locus YMR223W, strain ubp8, active compounds read low 0.989 | S. cerevisiae deletion strains, locus YMR231W, strain pep5, active compounds read low 1.02 | S. cerevisiae deletion strains, locus YMR307W, strain GAS1, active compounds read low 1.07 | S. cerevisiae deletion strains, locus YNL067W, strain RPL9B, active compounds read low 1.04 | S. cerevisiae deletion strains, locus YNL071W, strain lat1, active compounds read low 1.03 | S. cerevisiae deletion strains, locus YNL128W, strain TEP1, active compounds read low 1.01 | S. cerevisiae deletion strains, locus YNL183C, strain NPR1, active compounds read low 0.989 | S. cerevisiae deletion strains, locus YNL209W, strain ssb2, active compounds read low 1.01 | S. cerevisiae deletion strains, locus YNL233W, strain BNI4, active compounds read low 1.01 | S. cerevisiae deletion strains, locus YNL248C, strain rpa49, active compounds read low 1 | S. cerevisiae deletion strains, locus YNL250W, strain rad50, active compounds read low 1 | S. cerevisiae deletion strains, locus YNL271C, strain bni1, active compounds read low 0.999 | S. cerevisiae deletion strains, locus YNL298W, strain CLA4, active compounds read low 0.985 | S. cerevisiae deletion strains, locus YNL307C, strain MCK1, active compounds read low 1 | S. cerevisiae deletion strains, locus YNL322C, strain KRE1 (second series), active compounds read low 1.02 | S. cerevisiae deletion strains, locus YNL322C, strain KRE1, active compounds read low 1 | S. cerevisiae deletion strains, locus YNR049C, strain mso1, active compounds read low 1.01 | S. cerevisiae deletion strains, locus YNR052C, strain pop2, active compounds read low 1 | S. cerevisiae deletion strains, locus YOL006C, strain TOP1, active compounds read low 1.08 | S. cerevisiae deletion strains, locus YOL012C, strain htz1 1.47 | S. cerevisiae deletion strains, locus YOL147C, strain pex11, active compounds read low 0.974 | S. cerevisiae deletion strains, locus YOR001W, strain rrp6, active compounds read low 1.03 | S. cerevisiae deletion strains, locus YOR061W, strain CKA2, active compounds read low 0.993 | S. cerevisiae deletion strains, locus YOR069W, strain VPS5, active compounds read low 0.987 | S. cerevisiae deletion strains, locus YOR070C, strain gyp1, active compounds read low 1.02 | S. cerevisiae deletion strains, locus YOR080W, strain dia2, active compounds read low 1.03 | S. cerevisiae deletion strains, locus YOR083W, strain WHI5, active compounds read low 0.992 | S. cerevisiae deletion strains, locus YOR106W, strain vam3, active compounds read low 0.983 | S. cerevisiae deletion strains, locus YOR136W, strain idh2, active compounds read low 1.01 | S. cerevisiae deletion strains, locus YOR144C, strain elg1, active compounds read low 1 | S. cerevisiae deletion strains, locus YOR184W, strain ser1, active compounds read low 1.01 | S. cerevisiae deletion strains, locus YOR231W, strain MKK1, active compounds read low 1 | S. cerevisiae deletion strains, locus YOR265W, strain rbl2, active compounds read low 1.02 | S. cerevisiae deletion strains, locus YOR270C, strain vph1, active compounds read low 0.983 | S. cerevisiae deletion strains, locus YOR290C, strain snf2, active compounds read low 1.02 | S. cerevisiae deletion strains, locus YOR316C, strain cot1, active compounds read low 0.997 | S. cerevisiae deletion strains, locus YPL051W, strain arl3, active compounds read low 1.01 | S. cerevisiae deletion strains, locus YPL055C, strain LGE1, active compounds read low 1.07 | S. cerevisiae deletion strains, locus YPL078C, strain atp4, active compounds read low 0.998 | S. cerevisiae deletion strains, locus YPL106C, strain sse1, active compounds read low 1.05 | S. cerevisiae deletion strains, locus YPL240C, strain hsp82, active compounds read low 1.03 | S. cerevisiae deletion strains, locus YPL241C, strain CIN2, active compounds read low 0.986 | S. cerevisiae deletion strains, locus YPL256C, strain CLN2, active compounds read low 0.987 | S. cerevisiae deletion strains, locus YPR119W, strain clb2, active compounds read low 1 | S. cerevisiae deletion strains, locus YPR141C, strain kar3, active compounds read low 0.972 | S. cerevisiae deletion strains, locus YPR163C, strain tif3, active compounds read low 0.992 | S. cerevisiae deletion strains, locus YPR167C, strain met16, active compounds read low 1.01 | S. cerevisiae deletion strains, strain wtn01, active compounds read low 0.997 | S. cerevisiae strains, strain wild type, active compounds read low 1
